Data on one compound can be found in PubChem BioAssay (NCATS).

Records with an inconclusive call do not appear. Activity calls are given as the source filed them. Unless noted, calls come from the whole dose curve; as a rule, active = well fitted curve in the direction sought with a large enough effect; inconclusive = small, poorly fitted or top-dose-only effect, or another doubt; inactive = no such curve, though single readings can be large; an effect the other way counts as inactive or inconclusive.

The target in test [1] is Peroxisome proliferator-activated receptor delta (Homo sapiens) (UniProt Q03181). Put plainly: qHTS assay for small molecule antagonists of peroxisome proliferator-activated receptor delta signaling (AID 588535; active = well fitted inhibition curve with a large enough effect in the signal ratio, with a control signal flat, not every such curve was filed as active; the % refers to the signal ratio). The note with it: HEK293T PPARd-UAS-bla, beta-lactamase FRET ratio, 18 h; series mostly up to 76.7 µM. The essentials: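 Antagonist-mode qHTS using GeneBLAzer PPAR-delta-UAS-bla HEK293T cells; compound exposure 18 hrs at 37 C over a titration. Ratiometric CCF4 fluorescence at 460/530 nm; concentration-response points fitted to the Hill equation.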
Sequence of Peroxisome proliferator-activated receptor delta (Homo sapiens) (Q03181 whole entry, looked up): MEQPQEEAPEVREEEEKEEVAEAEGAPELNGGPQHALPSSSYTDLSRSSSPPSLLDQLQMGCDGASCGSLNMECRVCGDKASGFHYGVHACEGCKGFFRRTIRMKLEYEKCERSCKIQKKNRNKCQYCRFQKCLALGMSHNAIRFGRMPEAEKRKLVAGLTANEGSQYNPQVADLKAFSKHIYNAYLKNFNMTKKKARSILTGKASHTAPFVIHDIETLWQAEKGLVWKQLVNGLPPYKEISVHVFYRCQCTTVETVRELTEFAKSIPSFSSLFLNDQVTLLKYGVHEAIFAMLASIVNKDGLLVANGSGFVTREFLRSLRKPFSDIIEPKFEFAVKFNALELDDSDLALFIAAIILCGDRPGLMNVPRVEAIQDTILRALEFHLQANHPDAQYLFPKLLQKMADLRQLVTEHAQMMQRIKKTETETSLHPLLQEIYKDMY
For orientation: In qHTS, concentration-response curves come from the screen itself.

Test [2] concerns the target Peroxisome proliferator-activated receptor gamma (Homo sapiens) (UniProt P37231). Put plainly: qHTS assay for small molecule agonists of peroxisome proliferator-activated receptor gamma signaling (AID 588536; active = well fitted curve in the direction sought with a large enough effect in the signal ratio, with a control signal flat, not every such curve was filed as active; the % refers to the signal ratio;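 note: 0% = DMSO basal wells and 100% = rosiglitazone at 2 µM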). The note with it: HEK293 PPARg-UAS-bla, beta-lactamase ratio, 16 h, percent of rosiglitazone response, DMSO as zero; series mostly up to 76.7 µM. The procedure, abridged:
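Cells were plated and held 6–6.5 h at 37 C, then compounds were added as a titration series. After a further 16 h, CCF4 dye was loaded for 2 h at room temperature and emission at 460/530 nm recorded.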

Test [3] can be described thus: qHTS assay for small molecule agonists of retinoid X receptor alpha signaling (AID 588544; calls by dose curve;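 for activation: 0% = DMSO basal wells and 100% = reference agonist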). The note with it: HEK293T RXRa-UAS-bla, beta-lactamase reporter, 18 h; 530 nm emission.
Test [4] addresses Retinoic acid receptor RXR-alpha (Homo sapiens) (UniProt P19793). The description is as above. The note with it: HEK293T RXRa-UAS-bla, beta-lactamase reporter, 18 h; series mostly up to 76.7 µM.
Test [5] deals with Thyroid hormone receptor beta (Homo sapiens) (UniProt P10828). Put plainly: qHTS assay for small molecule agonists of thyroid hormone receptor beta signaling (AID 588545; calls by dose curve;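 note: 0% = DMSO only and 100% = 10 nM T3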). The note with it: TR-UAS-bla GripTite HEK 293, beta-lactamase ratio, agonist mode, 18 h, percent of T3 response, DMSO as zero; series mostly up to 76.7 µM. The essentials: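 Compounds were tested as agonists in TR-UAS-bla-GripTite HEK 293 cells. After 18 hrs at 37 C, CCF4 substrate was added and fluorescence read after 2 hrs at room temperature.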
Sequence of Thyroid hormone receptor beta (Homo sapiens) (P10828 whole entry, looked up): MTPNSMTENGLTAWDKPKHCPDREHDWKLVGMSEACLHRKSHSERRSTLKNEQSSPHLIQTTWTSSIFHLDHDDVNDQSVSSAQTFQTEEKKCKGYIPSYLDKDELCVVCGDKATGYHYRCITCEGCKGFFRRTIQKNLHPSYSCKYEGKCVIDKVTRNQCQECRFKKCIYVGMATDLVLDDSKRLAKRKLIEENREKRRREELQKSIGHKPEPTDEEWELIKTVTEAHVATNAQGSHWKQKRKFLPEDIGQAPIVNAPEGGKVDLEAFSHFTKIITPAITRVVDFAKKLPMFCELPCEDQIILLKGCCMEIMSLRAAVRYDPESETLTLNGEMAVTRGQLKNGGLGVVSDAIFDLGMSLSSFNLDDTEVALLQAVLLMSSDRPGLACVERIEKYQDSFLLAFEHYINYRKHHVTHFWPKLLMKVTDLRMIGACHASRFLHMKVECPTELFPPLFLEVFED

Test [6] is described as follows: qHTS assay for small molecule antagonists of retinoid X receptor alpha signaling (AID 588546; active = well fitted inhibition curve with a large enough effect in the signal ratio, with a control signal flat, not every such curve was filed as active; the % refers to the signal ratio;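 note: cells stimulated with 9-cis-retinoic acid as agonist; % is set by controls: 0 for no effect and ±100 for the full control effect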). The note with it: HEK293T RXRa-UAS-bla, beta-lactamase ratio, antagonist mode; measured here: W530 green channel, cytotoxicity proxy. The procedure, abridged:
(§1)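 Beta-lactamase reporter inhibition, read as CCF4 fluorescence ratio (ex 405, em 460/530 nm) after 2 h at RT. HEK293T UAS-bla cells, 2500/well, were stimulated with 9-cis-RA at 500 or 100 nM final alongside test compound for 18 h at 37 C.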

Test [7] has as its target Retinoic acid receptor RXR-alpha (Homo sapiens) (UniProt P19793). Described as above. The note with it: HEK293T RXRa-UAS-bla, beta-lactamase ratio, antagonist mode. The essentials: as §1
Test [8] addresses Thyroid hormone receptor beta (Homo sapiens) (UniProt P10828). Put plainly: qHTS assay for small molecule antagonists of thyroid hormone receptor beta signaling (AID 588547; active = well fitted inhibition curve with a large enough effect in the signal ratio, with a control signal flat, not every such curve was filed as active; the % refers to the signal ratio;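 note: cells stimulated with 0.4 nM T3 agonist during compound exposure; % is set by controls: 0 for no effect and ±100 for the full control effect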). The note with it: TR-UAS-bla HEK293, beta-lactamase ratio, antagonist mode, 18 h. The procedure, abridged:
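Inhibition of T3-driven (0.4nM final) beta-lactamase reporter activity was measured over 0.59 nM to 92 uM compound after 18 h at 37 C. The cells were GripTite HEK293 TR-UAS-bla in charcoal/dextran-stripped serum, with CCF4 ratio read-out and IC50 from Hill fits.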

A short description of test [9]: qHTS assay for small molecule activators of the p53 signaling pathway (AID 651743; active = well fitted activation curve with a large enough effect in the signal ratio, not every such curve was filed as active; the % refers to the signal ratio; note: % of control where 0% means no effect). The note with it: HCT-116 p53RE-bla, beta-lactamase FRET ratio, 16 h; activation: stronger effect = higher value. The procedure, abridged:
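A beta-lactamase reporter under p53 response element control, stably carried by HCT-116 cells, reported pathway activation. Test compounds were applied for 16 hours at 37 C, and fluorescence was measured 2 hours after adding the B/G FRET substrate.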

Test [10] can be described thus: qHTS assay for small molecule activators of the nuclear factor-kappa B (NF-kB) signaling pathway (AID 651749; active = well fitted activation curve with a large enough effect in the signal ratio; the % refers to the signal ratio; note: % of control where 0% means no effect). The note with it: NF-kB-bla ME-180 cells, beta-lactamase FRET ratio, 16 h; stronger effect = higher value. The essentials:
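FRET-based beta-lactamase detection in ME-180 cells reports NF-kB response-element-driven transcription following overnight (16 hr) compound treatment.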

Test [11] can be described thus: qHTS assay for small molecule disruptors of the mitochondrial membrane potential - 1 hr assay (AID 651754; calls by dose curve; note: potency is the fitted concentration of half-maximal effect; nearly all actives have a fitted effect of over 35% in size). The note with it: series mostly up to 92.2 µM. The essentials:
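Read-out: dye fluorescence at 490 nm ex/535 nm em (monomers) and 540 nm ex/590 nm em (aggregates) in HepG2 cells. Compound exposure 1 hr at 37C, followed by 30 min dye loading.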

Test [12] in a line: qHTS assay for small molecule disruptors of the mitochondrial membrane potential - 5 hr assay (AID 651755; calls by dose curve; note: potency is the fitted concentration of half-maximal effect; nearly all actives have a fitted effect of over 40% in size). The note with it: JC-1-type ratio dye; series mostly up to 92.2 µM. The procedure, abridged:
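Membrane-potential dye readout: red aggregate (540 ex/590 em) versus green monomer (490 ex/535 em) fluorescence after 30 min dye loading, following 5 hr compound exposure at 37C of overnight-plated HepG2 cells.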

Test [13] has as its target Tumor necrosis factor (Homo sapiens) (UniProt P01375). Put plainly: qHTS assay to identify small molecules that stimulate Tumor Necrosis Factor-alpha (TNF-alpha) secretion (AID 651757; active = well fitted curve in the direction sought with a large enough effect in the signal ratio; the % refers to the signal ratio; note: 0% is about no effect). The note with it: Human cells, HTRF 665/615 ratio; series mostly up to 92.2 µM. The procedure, abridged:
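THP-1 cells, 3000/well; compound 17 hrs, 37 C; add cryptate/XL665 anti-TNF-alpha antibody pair; 3 hr RT; TR-FRET (HTRF) read of secreted TNF-alpha. Quantitative HTS format.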

Test [14] can be described thus: qHTS assay for environmental chemicals that activate the Aryl hydrocarbon Receptor (AhR) signaling pathway (AID 651777). Note: potency is the fitted concentration of half-maximal effect; nearly all actives have a fitted effect of over 15% in size. The note with it: 1A2-DRE human hepatoma cells, luciferase, 24 h; activation: stronger effect = higher value. The procedure, abridged: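 Measured luciferase activity, read 30 min after One-Glo addition at room temperature, from human hepatoma cells bearing a dioxin response element–CYP1A2 promoter reporter and exposed to compound for 24 hr at 37 C.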

Test [15] concerns the target Peroxisome proliferator-activated receptor alpha (Homo sapiens) (UniProt Q07869). In words: qHTS assay for small molecule agonists of the peroxisome proliferator-activated receptor alpha (PPARalpha) signaling pathway (AID 651778). Note: % of control where 0% means no effect. The note with it: PathHunter PPARalpha complementation, chemiluminescence, 6 h; stronger effect = higher value. The essentials:
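Chemiluminescence from complemented enzyme reported PPARalpha activation in cells after 6 hr of compound treatment at 37 C. The detection reagent was incubated for 60 min at room temperature, and compounds were scored as agonists.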

Test [16] has as its target Nuclear receptor ROR-gamma (Homo sapiens) (UniProt P51449). Put plainly: qHTS assay for small molecule antagonists of the retinoid-related orphan receptor gamma (ROR-gamma) signaling pathway (AID 651802).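 Note: CHO cells with doxycycline-induced ROR-gamma expression; luciferase reporter luminescence driven by ROR response element; % is set by controls: 0 for no effect and ±100 for the full control effect; nearly all actives have a fitted effect of over 60% in size.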 The note with it: ROR-gamma antagonist cell reporter assay; series mostly up to 92.2 µM. The procedure, abridged: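 Luciferase read-out: ONE-Glo luminescence after 30 min at room temperature, following 16hr doxycycline induction at 37C, 5% CO2 of CHO cells with TET-inducible ROR and RORE-LUC reporter; decreased luminescence = reduced reporter activity.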

The nature of test [17]: qHTS assay for small molecule antagonists of the retinoid-related orphan receptor gamma (ROR-gamma) signaling pathway - cell viability counter screen (AID 720652; active = well fitted curve in the direction sought with a large enough effect in the repeat runs; an effect the other way counts as inactive or inconclusive;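 note: CHO reporter cells with doxycycline-induced ROR-gamma expression; compound exposure lasted 16 hr before ATP read; % is set by controls: 0 for no effect and ±100 for the full control effect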). The note with it: RORgamma reporter cell line viability counter screen; series mostly up to 92.2 µM. The procedure, abridged:
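CHO RORE-LUC/TET-ROR line, 1,000 cells/well, 37 C 5% CO2 5 hr; cpd or DMSO + doxycycline induction, 16 hr. CellTiter-Glo, 30 min RT, luminescence = ATP content.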

Test [18] in a line: qHTS assay for small molecule agonists of the antioxidant response element (ARE) signaling pathway measured by Nrf2-dependant transcriptional activity - cell viability counter screen (AID 720653; active = well fitted curve in the direction sought with a large enough effect in the repeat runs; an effect the other way counts as inactive or inconclusive; note: % is set by controls: 0 for no effect and ±100 for the full control effect). The note with it: ARE-bla HepG2 viability, CellTiter-Glo ATP luminescence, 16 h; stronger effect = lower value. The essentials: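 Cytotoxicity counter screen: intracellular ATP quantified by CellTiter-Glo luminescence in the same ARE-bla HepG2 plates, after 16 h compound exposure and a 2 h beta-lactamase substrate step.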

A short description of test [19]: qHTS assay for cell viability of HEK293 cells (AID 743288). Note: % is set by controls: 0 for no effect and ±100 for the full control effect; nearly all actives have a fitted effect of over 50% in size. The note with it: ATP luminescence (CellTiter-Glo), 18 h, stronger effect = lower value. The essentials: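 HEK293, 18 h, 37 C, ATP luminescence. Cells at 2,000/well were allowed at least 5 h to settle before dosing; CellTiter-Glo developed 30 min at RT.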
Test [20] is described as follows: qHTS assay for cell viability of the p53RE-bla HCT-116 cell line (AID 743292). Note: % is set by controls: 0 for no effect and ±100 for the full control effect; nearly all actives have a fitted effect of over 55% in size. The note with it: p53RE-bla HCT-116 viability, ATP luminescence, 16 h; series mostly up to 95 µM. The essentials: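 Intracellular ATP of p53RE-bla HCT-116 cells measured by luciferase luminescence following 16 h compound incubation at 37 C; DMSO-only wells served as vehicle controls.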

Test [21] addresses Calcium and integrin-binding protein 1 (Homo sapiens) (UniProt Q99828). In words: Primary qHTS for Identification of Calcium Integrin Binding Protein 1 (CIB1) Competitor (AID 1508620). The note with it: CIB1-GST / FITC-alphaIIb peptide fluorescence polarization; series mostly up to 114 µM. The essentials:
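CIB1-GST (1 uM final) and compound incubated 15 min at room temperature before adding FITC-alphaIIb peptide tracer (100 nM final). Competition for binding read by fluorescence polarization (ex 480, em 540) after another 15 min at room temperature.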

Sequence of Retinoic acid receptor RXR-alpha (Homo sapiens) (P19793 whole entry, looked up): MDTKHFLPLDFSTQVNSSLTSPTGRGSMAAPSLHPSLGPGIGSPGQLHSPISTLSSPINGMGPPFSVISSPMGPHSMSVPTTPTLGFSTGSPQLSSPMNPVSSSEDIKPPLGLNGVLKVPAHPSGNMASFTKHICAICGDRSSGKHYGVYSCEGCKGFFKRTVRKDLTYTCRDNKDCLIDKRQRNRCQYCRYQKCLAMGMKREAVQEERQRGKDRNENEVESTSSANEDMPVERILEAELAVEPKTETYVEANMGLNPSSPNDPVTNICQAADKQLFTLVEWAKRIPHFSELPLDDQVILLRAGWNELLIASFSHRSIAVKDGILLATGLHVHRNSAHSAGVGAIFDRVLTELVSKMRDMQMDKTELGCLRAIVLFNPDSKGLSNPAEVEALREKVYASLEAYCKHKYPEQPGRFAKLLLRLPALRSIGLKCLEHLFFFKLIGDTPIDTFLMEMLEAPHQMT
Sequence of Peroxisome proliferator-activated receptor alpha (Homo sapiens) (Q07869 whole entry, looked up): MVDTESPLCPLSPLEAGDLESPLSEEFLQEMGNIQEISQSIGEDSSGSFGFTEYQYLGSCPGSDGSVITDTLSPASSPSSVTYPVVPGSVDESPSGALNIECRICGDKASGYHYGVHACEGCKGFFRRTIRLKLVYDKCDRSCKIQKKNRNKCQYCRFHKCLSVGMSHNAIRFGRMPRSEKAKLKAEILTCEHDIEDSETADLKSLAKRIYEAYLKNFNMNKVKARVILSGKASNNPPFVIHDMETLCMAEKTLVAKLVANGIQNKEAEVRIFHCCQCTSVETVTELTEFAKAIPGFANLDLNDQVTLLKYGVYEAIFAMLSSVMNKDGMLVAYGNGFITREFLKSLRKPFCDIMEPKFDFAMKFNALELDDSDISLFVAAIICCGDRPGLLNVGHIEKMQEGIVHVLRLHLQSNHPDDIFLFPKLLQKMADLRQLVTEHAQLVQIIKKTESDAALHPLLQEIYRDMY
Sequence of Nuclear receptor ROR-gamma (Homo sapiens) (P51449 whole entry, looked up): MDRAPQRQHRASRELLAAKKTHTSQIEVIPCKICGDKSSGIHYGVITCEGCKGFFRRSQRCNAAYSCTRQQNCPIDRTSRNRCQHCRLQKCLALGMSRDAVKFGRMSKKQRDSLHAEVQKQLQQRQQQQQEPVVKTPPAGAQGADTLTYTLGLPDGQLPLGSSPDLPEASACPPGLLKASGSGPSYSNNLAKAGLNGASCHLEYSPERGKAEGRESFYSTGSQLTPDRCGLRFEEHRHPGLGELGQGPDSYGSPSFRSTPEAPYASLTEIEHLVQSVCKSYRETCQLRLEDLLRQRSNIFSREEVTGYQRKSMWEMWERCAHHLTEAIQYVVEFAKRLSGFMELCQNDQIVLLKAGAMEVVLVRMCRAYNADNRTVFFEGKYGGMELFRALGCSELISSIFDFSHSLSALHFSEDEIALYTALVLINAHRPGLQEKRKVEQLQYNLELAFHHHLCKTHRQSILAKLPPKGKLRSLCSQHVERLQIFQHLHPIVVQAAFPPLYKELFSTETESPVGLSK
Sequence of Calcium and integrin-binding protein 1 (Homo sapiens) (Q99828 whole entry, looked up): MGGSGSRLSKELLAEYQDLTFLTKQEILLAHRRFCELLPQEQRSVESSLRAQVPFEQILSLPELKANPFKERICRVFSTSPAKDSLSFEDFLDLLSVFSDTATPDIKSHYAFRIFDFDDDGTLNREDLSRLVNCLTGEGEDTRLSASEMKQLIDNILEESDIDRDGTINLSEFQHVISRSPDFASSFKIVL
Sequence of Peroxisome proliferator-activated receptor gamma (Homo sapiens) (P37231 whole entry, looked up): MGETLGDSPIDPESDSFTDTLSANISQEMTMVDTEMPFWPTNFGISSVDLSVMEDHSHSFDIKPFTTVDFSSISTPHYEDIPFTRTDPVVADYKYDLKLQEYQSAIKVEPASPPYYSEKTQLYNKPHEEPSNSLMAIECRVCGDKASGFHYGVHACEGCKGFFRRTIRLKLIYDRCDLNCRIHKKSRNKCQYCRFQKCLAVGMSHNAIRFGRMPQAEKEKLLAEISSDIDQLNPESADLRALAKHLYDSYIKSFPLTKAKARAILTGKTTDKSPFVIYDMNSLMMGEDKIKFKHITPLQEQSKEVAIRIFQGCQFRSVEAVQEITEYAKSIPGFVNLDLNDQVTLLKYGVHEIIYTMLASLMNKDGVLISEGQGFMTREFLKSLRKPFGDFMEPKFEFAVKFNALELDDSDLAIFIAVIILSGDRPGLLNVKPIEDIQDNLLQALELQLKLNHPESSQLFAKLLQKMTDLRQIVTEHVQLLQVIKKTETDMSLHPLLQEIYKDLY
Sequence of Tumor necrosis factor (Homo sapiens) (P01375 whole entry, looked up): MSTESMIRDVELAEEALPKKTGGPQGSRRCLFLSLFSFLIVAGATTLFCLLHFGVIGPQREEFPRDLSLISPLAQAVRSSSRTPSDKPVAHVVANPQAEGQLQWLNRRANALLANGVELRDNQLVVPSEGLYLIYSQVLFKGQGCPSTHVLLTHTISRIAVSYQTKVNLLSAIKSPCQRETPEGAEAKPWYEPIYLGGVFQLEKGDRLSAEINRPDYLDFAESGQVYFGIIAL

For the compound `O=C(Nc1ccccc1)Nc1ccccc1`, the outcome in test [1], in [2], in test [4], in test [5], in test [16] and in test [17] was inactive. The max response in test [3] is -6.23%; in test [6], -7.85%; in [7], -1.03% (inactive); in test [15], -3.47% (inactive); in [18], -0.927% (inactive); in test [19], -16.1% (inactive). Also, the activity change % (negative = inhibition) in [8] is -2.58% (inactive). Further, the results for the activation in test [9] and in test [10] were -2.22% (inactive) and 0.321% (inactive), respectively. The results for the Potency in test [11], in test [12] and in [14] were 10.6 µM (active), 13.3 µM (active) and 12.6 µM (active), respectively. The Potency entry in test [13], in [20] and in test [21] was “inactive” each time.
